These results are taken from paper PMC4081100, “A DNA-binding-site landscape and regulatory network analysis for NAC transcription factors in Arabidopsis thaliana”.

GST-WRKY1(266-371), sequence (Q9SI37 266-371): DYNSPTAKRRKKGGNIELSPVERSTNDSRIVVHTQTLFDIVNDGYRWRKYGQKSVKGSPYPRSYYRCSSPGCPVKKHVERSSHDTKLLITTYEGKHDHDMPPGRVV

In the assay the target is GST-WRKY1(266-371) (Arabidopsis thaliana, UniProt Q9SI37 266-371). The assay is described as follows: universal protein binding microarray (PBM); transcription factors of Arabidopsis thaliana; high values mean tight binding. To be noted: protein: recombinant; tags: GST; dsDNA, one strand shown. The procedure, abridged:
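Protein amounts were determined by A280 or anti-GST western blot after glutathione–Sepharose 4B purification of GST-tagged proteins induced in cells, with zinc acetate included for zinc-finger proteins. Duplicate runs at 200 to 500 nM final were done on custom all-10-mer Agilent 4 × 180K arrays made double-stranded by primer extension. The normalised enrichment score (E-score) over gapped and ungapped 8-mers is the measure of binding.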
As for CCGGTCAG, the binding signal turned out to be 0.44 E-score.
As to ATGCTGAC, the binding signal was found to be 0.41 E-score.
As for CGGGTCAA, the binding signal is 0.487 E-score.
As for AGTCAGCG, the figure is 0.453 E-score.
As for GCTGACCC, the figure is 0.444 E-score.
In the case of AAGACCGG, the binding signal turned out to be 0.428 E-score.
Consider CCAGGTCA, for which the binding signal was found to be 0.408 E-score.
Consider CAGGTCAA, for which the binding signal was 0.484 E-score.
Take TGACCGCA: the binding signal was determined as 0.429 E-score.
The result for ATTGACTC reads 0.47 E-score; that for GCTGGTCA, 0.452 E-score; that for ATGAGTCA, 0.427 E-score.
Regarding CCGAGTCA, the binding signal is 0.409 E-score.
The result for CCGCTGAC reads 0.414 E-score; that for AGGGTCAG, 0.403 E-score; that for CAACGACC, 0.421 E-score.
The result for CAAGACCG reads 0.405 E-score; that for AGGTCGTC, 0.416 E-score.
As to CCGGTCAA, the binding signal is 0.493 E-score.
The result for GAGGTCAA reads 0.485 E-score; that for GGTCAGCA, 0.456 E-score; that for GCCGTCAA, 0.402 E-score.
As for GCTCTGAC, the figure is 0.403 E-score; as for CGGTCAAG, 0.483 E-score.
On to GGGTCAGA, for which the binding signal came to 0.432 E-score.
For the sequence CGGTCAGA, the binding signal was 0.46 E-score.
Turning to CGGTTGAC, the binding signal worked out at 0.475 E-score.
Turning to CGAGTCAA, the binding signal is 0.477 E-score.
As for GACTGACC, the figure is 0.42 E-score.
In the case of AGTCAGCC, the binding signal is 0.415 E-score.
As for CGCTGACC, the figure is 0.474 E-score; as for GCTTGACC, 0.482 E-score.
TCCGGTCA: the binding signal worked out at 0.445 E-score.
On to GCGGTCAA, for which the binding signal was found to be 0.487 E-score.
For TGACCTCA, the binding signal is 0.41 E-score.
As for ACCAGTCA, the figure is 0.421 E-score; as for CATTGACC, 0.491 E-score; as for CGGTCGTC, 0.41 E-score.
